Measured values reported in PubChem BioAssay.
For part of these data: Measured potencies and affinities stand elsewhere. Activity calls are given as the source filed them.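 Rule for the calls, unless noted: active = earlier screen potentiator hit that boosts the TRPC4 ion channel at some dose, with a dose response; inactive = no potentiation, no dose response, or not a prior hit.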

Tests used:
[1] = system: TRPC4 beta (transient receptor potential cation channel C4), mouse; assay: activators of mouse TRPC4 channel, confirmation, cell-based, Fluo4 calcium, HEK293 TRPC4beta/mu-opioid, duplicates, 10 µM (AID 2426;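 active = fluorescence ratio normalized to control raised more than 50% in primary screen plus both repeat runs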); conditions: Fluo4 calcium fluorescence, at 10 µM; hits give high values
[2] = system: transient receptor potential cation channel C4 beta (TRPC4), mouse; assay: activators of mouse TRPC4 channel, confirmation, cell-based, second round, Fluo4, HEK293 TRPC4beta/mu-opioid, 1 µM (AID 2461;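 active = primary screen active and over 50% activation in each of two duplicate runs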); conditions: Fluo4 calcium fluorescence, at 1 µM; hits give high values
[3] = system: TRPC4 (transient receptor potential cation channel C4 beta), mouse; assay: positive allosteric modulators of mouse TRPC4, confirmation, cell-based, second round, Fluo-4, HEK293 TRPC4beta/mu-opioid, 1 µM (AID 2554;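 active = primary screen hit whose fluorescence ratio, in both repeats, exceeds the weak agonist control mean by 3 SD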); conditions: DAMGO EC20, Fluo-4 calcium flux, at 1 µM; hits give high values
[4] = system: TRPC4 beta (transient receptor potential cation channel C4), mouse; assay: positive allosteric modulators of mouse TRPC4, confirmation, cell-based, Fluo-4, HEK293 TRPC4beta/mu-opioid (AID 2555;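 active = primary screen hit whose calcium fluorescence ratio, in both repeats, exceeds the weak agonist control mean by 3 SD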); conditions: DAMGO EC20, Fluo-4 calcium flux, at 10 µM; hits give high values
[5] = target: Short transient receptor potential channel 4 (Mus musculus) (UniProt Q9QUQ5); assay: inhibitors of mouse TRPC4 channel, confirmation, cell-based, Fluo4, HEK293 TRPC4beta/mu-opioid (AID 2636;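 active = calcium signal cut by more than 3 SD below the full-agonist control yet still positive, in both repeats and the earlier primary screen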); conditions: DAMGO, Fluo4 calcium flux, at 10 µM; hits give high values
Sequence of Short transient receptor potential channel 4 (Mus musculus) (Q9QUQ5 whole entry, looked up): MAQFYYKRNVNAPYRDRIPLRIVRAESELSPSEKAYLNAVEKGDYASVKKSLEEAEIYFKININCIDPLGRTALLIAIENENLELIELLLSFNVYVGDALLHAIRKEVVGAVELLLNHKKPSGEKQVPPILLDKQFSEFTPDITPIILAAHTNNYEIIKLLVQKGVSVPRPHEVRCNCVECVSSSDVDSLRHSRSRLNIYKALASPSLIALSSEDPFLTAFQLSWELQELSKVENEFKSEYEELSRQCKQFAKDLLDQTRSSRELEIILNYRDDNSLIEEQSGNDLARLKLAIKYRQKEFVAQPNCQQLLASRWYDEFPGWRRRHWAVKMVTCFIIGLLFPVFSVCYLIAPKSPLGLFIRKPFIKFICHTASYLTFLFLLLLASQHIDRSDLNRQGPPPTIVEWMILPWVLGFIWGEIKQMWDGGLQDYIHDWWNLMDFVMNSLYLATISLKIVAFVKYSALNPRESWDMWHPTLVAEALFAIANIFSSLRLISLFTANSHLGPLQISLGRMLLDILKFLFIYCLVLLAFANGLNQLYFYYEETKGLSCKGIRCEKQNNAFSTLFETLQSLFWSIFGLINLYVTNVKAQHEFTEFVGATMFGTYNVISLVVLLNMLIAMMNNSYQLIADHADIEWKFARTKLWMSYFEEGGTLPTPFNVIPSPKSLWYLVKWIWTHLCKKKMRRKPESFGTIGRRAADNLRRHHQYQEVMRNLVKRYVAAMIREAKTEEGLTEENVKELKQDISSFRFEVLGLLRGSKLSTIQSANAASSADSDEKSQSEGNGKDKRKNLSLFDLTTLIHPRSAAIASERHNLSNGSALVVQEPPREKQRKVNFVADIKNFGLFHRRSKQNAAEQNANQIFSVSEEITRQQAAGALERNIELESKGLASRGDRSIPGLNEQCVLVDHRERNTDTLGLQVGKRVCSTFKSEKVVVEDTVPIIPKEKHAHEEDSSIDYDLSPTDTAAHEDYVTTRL

[6] = target: Short transient receptor potential channel 4 (Mus musculus) (UniProt Q9QUQ5); assay: inhibitors of mouse TRPC4 channel, confirmation, cell-based, second round, Fluo4, HEK293 TRPC4beta/mu-opioid, 1 µM (AID 2637;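 active = calcium signal ratio cut to more than 3 SD under the fully stimulated control mean yet still positive, in both repeats and the primary screen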;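 for inhibition: percent of integrated ratio relative to wells lacking test compound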); conditions: Fluo4 calcium flux, DAMGO, at 1 µM; hits give high values
[7] = target: Short transient receptor potential channel 4 (Mus musculus) (UniProt Q9QUQ5); assay: mouse TRPC4 channel activators, dose response, cell-based, HEK293 TRPC4/mu-opioid, Fluo-4 calcium (AID 434937;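 active = primary screen activator hit with a dose response curve and TRPC4 channel activation at any tested dose; inactive = no activation, no dose response, or not a primary hit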); conditions: HEK293 TRPC4 cells, Fluo-4 calcium fluorescence ratio; series mostly up to 20 µM
[8] = target: Short transient receptor potential channel 4 (Mus musculus) (UniProt Q9QUQ5); assay: TRPC4 positive allosteric modulators, dose response, cell-based, HEK293 TRPC4/mu-opioid, Fluo-4 calcium, EC20 DAMGO (AID 434941); conditions: HEK293 TRPC4/mu-opioid cells, Fluo-4 calcium fluorescence; series mostly up to 20 µM;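 note: calcium entry triggered by an EC20 dose of DAMGO at the co-expressed mu-opioid receptor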
[9] = target: Short transient receptor potential channel 6 (Mus musculus) (UniProt Q61143); assay: inhibition of mouse TRPC6 channel, confirmation, selectivity assay for TRPC4 inhibitor project, cell-based, HEK293, membrane potential dye, duplicate (AID 434948;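 active = active in primary screen and both duplicates, each dropping signal beyond three positive-control SD with fluorescence still positive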); conditions: HEK293 TRPC6, membrane potential dye fluorescence, at 10 µM, stimulated with maximal-effect acetylcholine; hits give high values
Sequence of Short transient receptor potential channel 6 (Mus musculus) (Q61143 whole entry, looked up): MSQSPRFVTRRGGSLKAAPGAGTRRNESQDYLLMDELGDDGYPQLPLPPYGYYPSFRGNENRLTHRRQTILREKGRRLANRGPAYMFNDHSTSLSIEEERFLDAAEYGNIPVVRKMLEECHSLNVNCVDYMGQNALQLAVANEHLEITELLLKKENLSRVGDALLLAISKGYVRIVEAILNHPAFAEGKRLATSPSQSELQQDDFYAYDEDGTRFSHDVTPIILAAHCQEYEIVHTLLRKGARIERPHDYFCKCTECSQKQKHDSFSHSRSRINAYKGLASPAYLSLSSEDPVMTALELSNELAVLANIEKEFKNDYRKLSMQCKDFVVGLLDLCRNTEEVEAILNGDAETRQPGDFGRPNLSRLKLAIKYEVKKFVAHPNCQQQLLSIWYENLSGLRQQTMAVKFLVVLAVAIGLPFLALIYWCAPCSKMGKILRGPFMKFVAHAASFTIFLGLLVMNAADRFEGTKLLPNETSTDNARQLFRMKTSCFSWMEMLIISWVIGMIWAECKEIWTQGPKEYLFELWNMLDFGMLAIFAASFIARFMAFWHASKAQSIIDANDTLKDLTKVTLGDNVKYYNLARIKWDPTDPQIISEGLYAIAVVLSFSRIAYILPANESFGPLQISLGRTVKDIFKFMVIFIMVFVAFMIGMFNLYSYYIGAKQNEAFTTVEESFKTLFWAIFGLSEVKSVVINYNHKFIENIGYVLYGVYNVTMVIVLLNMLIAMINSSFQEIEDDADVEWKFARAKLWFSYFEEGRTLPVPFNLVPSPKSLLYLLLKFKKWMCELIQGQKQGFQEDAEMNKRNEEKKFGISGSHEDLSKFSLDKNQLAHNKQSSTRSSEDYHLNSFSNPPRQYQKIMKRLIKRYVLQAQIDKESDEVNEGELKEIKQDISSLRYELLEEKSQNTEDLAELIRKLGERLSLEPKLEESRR

[10] = target: Short transient receptor potential channel 6 (Mus musculus) (UniProt Q61143); assay: activation of mouse TRPC6 channel, confirmation, selectivity assay for TRPC4 activator project, cell-based, HEK293, membrane potential dye, duplicate (AID 434950;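 active = membrane potential signal rise above negative control mean plus 3 SD in both duplicates, also active in the earlier TRPC4 screen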); conditions: HEK293 TRPC6, membrane potential fluorescence, at 10 µM; hits give high values
[11] = target: Short transient receptor potential channel 6 (Mus musculus) (UniProt Q61143); assay: TRPC6 potentiation by TRPC4 potentiator hits, confirmation, selectivity assay for TRPC4 potentiator project, HEK293 cells, membrane potential dye, duplicate (AID 434952;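 active = compound raising the membrane signal above positive-control mean plus 3 SD in both repeats, and a primary screen hit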); conditions: HEK293 TRPC6, membrane potential dye fluorescence, at 10 µM, maximal acetylcholine added after compound; hits give high values
[12] = target: Short transient receptor potential channel 4 (Mus musculus) (UniProt Q9QUQ5); assay: calcium flux activators in TRPC4/5HT1a cells, counter-screen for TRPC4 activator project, cell-based, second counter screen, HEK293 TRPC4/5HT1a, Fluo-4 (AID 434977;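 active = calcium signal rise above buffer-control mean plus 5 SD in both duplicates, and also a hit in the primary screen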); conditions: Fluo-4 calcium flux, at 10 µM; hits give high values
[13] = calcium flux inhibitors in TRPC4/5HT1a cells, confirmation, counter-screen for TRPC4 inhibitor project, cell-based, second counter screen, HEK293 TRPC4/5HT1a, Fluo-4 (AID 434978;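 active = primary screen active whose calcium signal fell more than 3 SD beyond the full-serotonin control mean in both duplicate plates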); conditions: Fluo-4 calcium flux, at 10 µM, serotonin added to trigger calcium flux; hits give high values
[14] = system: TRPC4 (mouse), co-expressed with 5HT1a in HEK293; assay: calcium flux potentiators in TRPC4/5HT1a cells, confirmation, counter-screen for TRPC4 potentiator project, cell-based, second counter screen, HEK293 TRPC4/5HT1a, Fluo-4 (AID 434979;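 active = signal rise over 3 SD above mean of control wells given weak agonist, in both repeats and first screen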); conditions: Fluo-4 calcium flux, at 10 µM, serotonin added at its EC20 dose; hits give high values
[15] = calcium flux activation in mu-opioid HEK293 cells, confirmation, counter-screen for TRPC4 activator project, cell-based, HEK293 mu-opioid receptor line (AID 449723;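 active = hit in primary screen, with calcium signal over 5 SD above buffer well mean in both duplicates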;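 note: counter screen cells carry the mu-opioid receptor alone and lack TRPC4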); conditions: Fluo-4 calcium fluorescence, at 10 µM; hits give high values
[16] = calcium flux enhancement in mu-opioid HEK293 cells, confirmation, counter-screen for TRPC4 allosteric potentiator project, cell-based, HEK293 mu-opioid receptor line (AID 449724;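 active = calcium signal rise more than 3 SD above the low-dose agonist control mean, in both duplicate plates and the primary screen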); conditions: Fluo-4 calcium flux, at 10 µM, compound added before EC20 DAMGO stimulus; hits give high values

Measured: inhibition

COc1ccc(SC[C@H](Cc2ccccc2)N2CCN(C)CCC2=O)cc1
active: [5] 95% | [6] 40%
inactive: all other assays above

O=C(COC(=O)Cn1cnc2ccccc2c1=O)Nc1ccccc1Sc1ccc(Cl)cc1
active: [5] 62% | [6] 43% | [13] 26.1%
inactive: all other assays above

CCCCC(CC)C(=O)Nc1ncc([N+](=O)[O-])s1 (stereo not given)
active: [5] 81% | [9] 33.5% | [13] 27.7%
inactive: all other assays above

COc1ccc(/C=C/C(=O)Oc2cc(O)cc(O)c2)cc1
active: [5] 96% | [13] 27.4%
inactive: all other assays above

CCOc1ccc(Br)cc1/C=N/O
active: [5] 90% | [9] 27.5% | [13] 29.2%
inactive: all other assays above

CC(C)(c1ccccc1)c1ccc(OCCCNCCO)cc1
active: [5] 79% | [13] 13.3%
inactive: all other assays above

Cc1cccc(NC(=O)CSc2nnc(-c3cc(C)n(-c4ccccc4)c3C)o2)c1C
active: [5] 78% | [13] 16.2%
inactive: all other assays above

O=C(Nc1ccnn1C1CCN(CCCC2CCCC2)CC1)c1ccccc1Cl
active: [5] 97%
inactive: all other assays above

CC1CCc2nc(NC(=O)CN3CCN(Cc4ccc5c(c4)OCO5)CC3)sc2C1 (stereo not given)
active: [5] 77% | [13] 28.7%
inactive: all other assays above

Cc1cccc(N(C(=O)c2snc(C(N)=O)c2N)C(C(=O)NCC2CCCO2)c2ccc3ncccc3c2)c1 (stereo not given)
active: [5] 85%
inactive: all other assays above

Cc1cc(OCc2cc(C(=O)NCCN3CCCCC3CO)no2)cc(C)c1Cl (stereo not given)
active: [5] 93% | [13] 21.5%
inactive: all other assays above

c1ccc2c(c1)nnn2-c1ncnc2sc3c(c12)CCCC3
active: [5] 71% | [13] 21.8%
inactive: all other assays above

COc1ccc2c(c1)sc(N)[n+]2Cc1cc(C)cc2cccnc12
active: [5] 99% | [9] 37% | [13] 28.6%
inactive: all other assays above

Cc1ccn2c(-c3csc(NCc4ccco4)n3)c(C)nc2c1
active: [5] 96% | [13] 22.8%
inactive: all other assays above

Cc1c(CCOC(=O)CC23CC4CC(CC(C4)C2)C3)sc[n+]1Cc1ccccc1
active: [5] 96% | [9] 44.5% | [13] 19.6%
inactive: all other assays above

NS(=O)(=O)c1ccc(CCNCc2ccccc2OCc2ccc(F)cc2)cc1
active: [5] 91% | [6] 55% | [13] 24.6%
inactive: all other assays above

Cc1cc(C)nc(/N=C(\N)N(Cc2ccccc2)Cc2ccccc2)n1
active: [5] 97% | [9] 30.5% | [13] 41.7%
inactive: all other assays above

CCN(CC)c1nc2ccccc2c(N)c1-c1ccccc1
active: [5] 89% | [9] 37.5% | [13] 33.1%
inactive: all other assays above

O=C(CSc1nc2[nH]ncc2c(=O)n1-c1ccccc1Br)NCc1ccccc1Cl
inactive: all assays above

CC12CCC(C/C1=N/OC(=O)c1cccc([N+](=O)[O-])c1)C2(C)C (stereo not given)
active: [5] 82% | [6] 40% | [13] 28.3%
inactive: all other assays above

O=C(COC(=O)c1c(Cl)cccc1Cl)Nc1ccccc1Br
active: [5] 71% | [13] 29.5%
inactive: all other assays above

CC1CCCN(c2c3c(nc4ccccc24)CCCC3)C1 (stereo not given)
active: [13] 27.9%
inactive: all other assays above

Cc1ccc2c(c1)N(C(=O)CCC(=O)Nc1ccccc1Br)CC(C)O2 (stereo not given)
active: [5] 90% | [6] 46% | [13] 31.8%
inactive: all other assays above

Cc1ccccc1CN1CCCC(C(=O)Nc2ccccc2Oc2cccnc2)C1 (stereo not given)
active: [5] 88% | [6] 51% | [13] 39.9%
inactive: all other assays above

CCOC(=O)CSc1nc2ccccc2c(=O)n1CC1CCCC1
active: [5] 84% | [13] 18.3%
inactive: all other assays above

Cc1ccc(C)c(S(=O)(=O)/N=C2\C=C(NS(=O)(=O)c3ccccc3)C(=O)c3ccccc32)c1
active: [5] 92% | [9] 33%
inactive: all other assays above

COc1ccc(C(c2nnnn2C2CCCC2)N2CCN(c3ccccc3)CC2)cc1 (stereo not given)
active: [5] 52%
inactive: all other assays above

Cc1cccc(CCN(C(=O)c2snc(C(N)=O)c2N)C(C(=O)NCC2CCCO2)c2ccc(F)cc2)c1 (stereo not given)
active: [5] 74% | [6] 68% | [13] 46.3%
inactive: all other assays above

Cn1cc(CN2CCCCC2CO)c(-c2ccc(Oc3ccccc3)cc2)n1 (stereo not given)
active: [5] 86% | [6] 41% | [13] 39.6%
inactive: all other assays above

Fc1ccccc1Sc1ccccc1CNC1=NCCN1
active: [5] 93% | [6] 68% | [13] 16.1%
inactive: all other assays above
